Screening results deposited in PubChem BioAssay by National Center for Advancing Translational Sciences (NCATS).
An excerpt weighted towards active compounds, which were near 11% of everything screened.
PNC inhibitor = blocks assembly of the perinucleolar compartment | PC3M PTB-GFP, PNC prevalence imaging, 16 h; active compounds read low | activity change (PNC), negative = inhibition, % at 10 µM | hit rate 3.1% among 140,000;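 active means readout at or below -70, meaning at least 70% loss of cells showing the perinucleolar compartment, a nuclear body marking cancer cells; inconclusive means readout between -30 and a set limit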;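 further: plate controls were DMSO wells for no effect and camptothecin positive control wells for full effect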
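Compounds are pinned in duplicate onto adhered PC3M cells stably expressing GFP-tagged PTB and incubated 16 h at 37 C. Cells are then fixed, nuclei stained with Hoechst, and PNC-positive cells counted.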
IMPase inh = membrane-permeable compound that blocks inositol monophosphatase; inhibition (IP1 accumulation), % at 46.1 µM; AID 901; 120,000 tested, under 10 active; P97697; CHO-M1 cells, IP1 accumulation, HTRF TR-FRET ratio; active means well fitted curve in the direction sought with a large enough effect in the signal ratio, not every such curve was filed as active; inconclusive means small, poorly fitted or top-dose-only effect, or a change in a side signal; inactive means no such curve, though single readings can be large or run the other way; the % refers to the signal ratio;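 further: cells stimulated with carbachol in lithium chloride buffer; plate controls were DMSO basal wells for no effect and reference inhibitor wells for full effect; higher means more IMPase inhibition seen as more IP1 and lower FRET ratio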
Target sequence (P97697 whole entry, looked up): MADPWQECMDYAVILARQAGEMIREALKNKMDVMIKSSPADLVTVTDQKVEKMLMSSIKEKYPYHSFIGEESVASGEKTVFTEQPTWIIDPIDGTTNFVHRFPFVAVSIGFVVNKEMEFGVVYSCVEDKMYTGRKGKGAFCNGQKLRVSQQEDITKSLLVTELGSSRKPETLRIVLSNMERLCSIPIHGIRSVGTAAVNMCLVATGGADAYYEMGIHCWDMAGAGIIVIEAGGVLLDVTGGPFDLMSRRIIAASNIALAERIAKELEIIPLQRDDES
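Seeded CHO-M1 cells were dosed with compound at up to 46 uM, stimulated with carbachol for 30 min, then lysed in IP-One detection reagents. Higher IP1 lowers the TR-FRET signal.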
IMPase Li inh = cell-permeable IMPase inhibitors with lithium potentiation; CHO-M1 cells, IP1 TR-FRET (IP-One), carbachol + lithium; Potency, µM (titrated, usually from 59.4 µM), without a hit: at the highest dose activity, negative = IMPase inhibition, actives largely listed as inhibitors; hit rate 0.35% among 210,000; active means well fitted inhibition curve with a large enough effect; inconclusive means small, poorly fitted or top-dose-only effect; inactive means no such curve, though single readings can be large or run the other way;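 further: IP1 builds up when IMPase is blocked and the TR-FRET signal falls; potency means the concentration at half of the fitted maximal effect; plate controls were basal vehicle for no effect and high inhibitor control for full effect; nearly all actives have a fitted effect of over 50% in size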
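CHO cells stably expressing M1 receptor (2000/well) were cultured 16–30 h, then exposed to compounds with a small lithium addition for 30 min at 37C. IP1 was measured by TR-FRET competition; AC50 from Hill fits.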
ALDH1A1 inh = blocks purified human ALDH1A1 activity; AID 1030; Purified ALDH1A1, NADH fluorescence, propionaldehyde substrate; hit rate 7.3% among 220,000; Potency, µM (doses to about 75.3 µM), inactives show at the highest dose activity, negative = inhibition, most hits filed as inhibitors; P00352;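 further: potency means the concentration at half of the fitted maximal effect; plate controls were no enzyme wells and a reference inhibitor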
HPGD block = HPGD (human) dehydrogenase inhibition; P15428; purified HPGD, NADH fluorescence kinetic, PGE2 substrate; Potency, µM, for the others: at the highest dose activity change, negative = inhibition, most hits filed as inhibitors; hit rate 4.3% among 150,000; further: potency means the concentration at half of the fitted maximal effect
Target sequence (P15428 whole entry, looked up): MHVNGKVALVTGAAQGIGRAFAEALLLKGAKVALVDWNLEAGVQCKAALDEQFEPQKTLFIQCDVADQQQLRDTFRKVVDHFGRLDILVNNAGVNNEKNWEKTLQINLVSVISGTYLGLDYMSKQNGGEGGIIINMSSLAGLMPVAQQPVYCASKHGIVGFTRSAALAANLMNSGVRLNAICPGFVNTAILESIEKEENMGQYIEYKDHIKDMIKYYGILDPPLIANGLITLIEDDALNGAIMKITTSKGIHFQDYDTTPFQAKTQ
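20 nM HPGD preincubated 15 min at room temperature with compound in 50 mM Tris-HCl pH 8, 0.01% Tween 20. Started with 1 mM NAD+ and 30 uM prostaglandin E2; NADH fluorescence (360/450 nm) read 5 times over 30-s intervals, last minus first.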
Starred values were filed as active, the others as inactive; i = inactive; u = inconclusive; x = not tested or not shown; [ ] = remark or other dose. Unless noted, the call rests on the fitted dose curve; in most records, active means well fitted inhibition curve with a large enough effect (not every such curve was filed as active); inconclusive means small, poorly fitted or top-dose-only effect, or another doubt; inactive means no such curve, though single readings can be large or run the other way. Unless noted, on the % scale 0 is the no-effect control and ±100 the full control effect.

SMILES	PNC inhibitor	IMPase inh	IMPase Li inh	ALDH1A1 inh	HPGD block
O=C(NCc1ccco1)c1ccc(N2CCOCC2)c([N+](=O)[O-])c1	x	x	5%	u	x
COc1ccc(Cn2nnnc2CN(Cc2cc3ccc(C)cc3[nH]c2=O)C2CCCC2)cc1	22	-2	6%[38.3 µM]	22µM*	-5%
C=CCOCC1CN2C(CCC(C)C2c2ccc(Br)cc2)C(=O)O1 (stereo not given)	x	x	x	4%[13.5 µM]	x
O=C(CN1CCN(CCC(=O)Nc2ccccc2F)CC1)Nc1ccc(F)cc1	23	3	20%[38.3 µM]	6%	3%
CCN(CC)CCCNC(=O)c1ccc(Cc2nc3ccccc3[nH]2)cc1	x	x	x	0%	-4%
CCC(Oc1ccc2c(c1)C(=O)CC(C)(C)O2)C(=O)NCCN1CCCCCC1 (stereo not given)	-25	-5	8%	u	u
COc1ccc(Cl)cc1C(=O)Nc1nc2ccc(S(C)(=O)=O)cc2s1	x	x	13µM*	1%	x
COc1ccccc1-c1nc(NCc2cnc(C)cn2)c2ccccc2n1	x	x	28%	u	u
Cc1ccc2c(c1)N[C@H](c1ccc(C(=O)O)cc1)c1cccn1-2	x	x	-20%	u	u
CCN(CC)CCCNc1nc(-c2ccccc2)nc2ccccc12	-100*	-6	10%	-3%	-13%
Cc1c(NC(=S)N/C(=N/S(=O)(=O)c2ccc(Cl)cc2)c2ccccc2)c(=O)n(-c2ccccc2)n1C	x	x	x	8.9µM*	x
CCCc1[nH]nc2c1C(c1ccccc1OCC)C(C#N)=C(N)O2 (stereo not given)	u	9	9%[38.3 µM]	-1%	-10%
Cc1c(Br)c([N+](=O)[O-])nn1CC(=O)Nc1cccc2nonc12	x	x	15%	3%	x
COc1cc(Nc2ccccc2Cl)c([N+](=O)[O-])nc1[N+](=O)[O-]	-92*	-7	14%[38.3 µM]	8%	25µM*
CCOc1ccc(C2CC(=O)N(Nc3ccc([N+](=O)[O-])cc3[N+](=O)[O-])C2=O)cc1 (stereo not given)	x	x	x	2%	x
CCOC(=O)c1cc(C(=O)NC(C)c2ccccc2)c(C)[nH]c1=O (stereo not given)	x	x	4%	u	x
O=C(Nc1ccccc1-c1ccccc1)C12CC3CC(CC(C3)C1)C2	4	3	3%[38.3 µM]	-7%	-8%
COCCSc1ccccc1C(=O)Nc1cc(C)on1	u	-2	29%[38.3 µM]	u	32µM*
O=C(N/N=C/c1ccc(-c2cccc([N+](=O)[O-])c2)o1)c1cccs1	x	x	3%	-1%	x
CC1(C)CC(=O)C(C=Nc2ccc3cn[nH]c3c2)=C(O)C1	-12	5	-5%[38.3 µM]	14µM*	-18%
CC1CCN(c2ccc(/C=N\Nc3nncn3N)cc2[N+](=O)[O-])CC1	-116*	x	3%	u	-9%
CN1C2CCC1CC(OC(=O)c1c[nH]c3ccccc13)C2 (stereo not given)	-89*	10	19%	-9%	-10%
CS(=O)(=O)Nc1c(O)ccc2c1CCCC2C1=NCCN1 (stereo not given)	x	x	-3%	2%	x
N#Cc1cnn2c3c(cnc12)C(=O)N1CCc2ccccc2C1C3 (stereo not given)	x	x	17%	u	x
Cc1ccc(-c2cc3nc(-c4ccccc4)cc(C(F)(F)F)n3n2)cc1	x	1	x	x	x
SMILES	PNC inhibitor	IMPase inh	IMPase Li inh	ALDH1A1 inh	HPGD block
CCn1c2ccccc2c2cc(NC(=O)c3cc(OC)cc(OC)c3)ccc21	-97*	x	11%	u	u
Cc1ccc(N2C(=O)CC(Sc3ccccc3C(=O)O)C2=O)cc1C (stereo not given)	x	x	3%	0.45µM*	x
CCCc1cc(=O)[nH]c(SCc2nc3ccc([N+](=O)[O-])cc3[nH]2)n1	49	x	-8%	-15%	18µM*
CC(=O)C1=C(O)C(=O)N(Cc2ccco2)C1c1ccccc1F (stereo not given)	x	x	u	10µM*	x
O=C1CCC/C(=N/Nc2ccc(Cl)cc2)C1	x	x	42%	1.6µM*	x
CCc1c(C)nc2ncnn2c1N1CCC(C(=O)N2CCN(c3ccccc3)CC2)CC1	-88*	0	-3%[38.3 µM]	3%	-7%
Cc1ccc(-n2nnc3c(SCC(=O)NCc4ccco4)ncnc32)cc1	-7	14	5%	0%	u
Cc1ccc(C(=O)CSc2nccn2-c2ccccc2)cc1	60	3	-3%[38.3 µM]	u	-1%
CC(C)CC(=O)NNC(=S)Nc1ccc(S(N)(=O)=O)cc1	x	x	2%	11µM*	x
CC(=O)NCCC(Cc1ccccc1)c1ccco1 (stereo not given)	-100*	1	-3%	-6%	-11%
O=C(Cn1[nH]c(=O)c2ccccc2c1=O)OCC(=O)N1CCCc2ccccc21	-97*	6	0%[38.3 µM]	4%	-11%
CCOC(=O)c1[nH]cnc1C(=O)Nc1ccccc1	x	x	3%	u	x
Cc1ccc(C)c(N2C(=O)CC(N3CCN(Cc4ccc5c(c4)OCO5)CC3)C2=O)c1 (stereo not given)	55	5	3%[38.3 µM]	u	-13%
O=C(CSc1nnc(-c2ccc(O)cc2)n1Cc1ccco1)c1cccs1	-24	0	32%[38.3 µM]	14µM*	u
CCS(=O)(=O)c1ccc2oc(Nc3cc(C)cc(C)c3)nc2c1	118	8	7%[38.3 µM]	u	-27%
CNS(=O)(=O)c1cccc(C(=O)OCC(=O)Nc2sc3c(c2C#N)CCCCC3)c1	19	u	x	25µM*	x
CC(C)=NNC(=O)c1c(O)c2ccccc2[nH]c1=O	x	x	x	13µM*	x
COc1ccc(C(=O)COC(=O)Cn2nnc3ccccc32)cc1Br	11	1	1%[38.3 µM]	-4%	-14%
CCn1cc(C(C)NC(=O)COc2ccc(Cl)cc2C)c(C)n1 (stereo not given)	-95*	2	15%[38.3 µM]	8%	-20%
Cc1ccc(-n2c(=S)[nH]c3nc4c(cc3c2=O)COC(C)(C)C4)cc1	-20	x	2%	u	-1%
c1ccc(-c2ccn3nnnc3n2)cc1	-100*	-11	1%	0%	-18%
COC(=O)CC1C(=O)NCCN1C(=O)CSc1nc2ccccc2s1 (stereo not given)	x	x	1%	18µM*	x
COc1ccc(/C=N/n2cnn(Cc3ccccc3Cl)c2=S)cc1	x	x	16%	10µM*	x
Cc1ccc2cc(C(c3nnnn3CC3CCCO3)N3CCc4ccccc4C3)c(=O)[nH]c2c1 (stereo not given)	23	0	16%[38.3 µM]	18µM*	u
